What was measured:
Experiment in all cases: DAPPL (digital affinity profiling via proximity ligation, sequencing); 10 mM Tris-HCl pH 7.5, 50 mM NaCl, 1 mM DTT, 4% glycerol, room temperature, 30 min; GST-TFs on glutathione beads, 16-mer random dsDNA library, 0.1% formaldehyde crosslink after washing; high values mean tight binding
FLI1 = target: T1, FLI1 (Homo sapiens, UniProt Q01543 1-452); conditions: protein: recombinant; tags: N-terminal GST; dsDNA, one strand shown
T1 sequence: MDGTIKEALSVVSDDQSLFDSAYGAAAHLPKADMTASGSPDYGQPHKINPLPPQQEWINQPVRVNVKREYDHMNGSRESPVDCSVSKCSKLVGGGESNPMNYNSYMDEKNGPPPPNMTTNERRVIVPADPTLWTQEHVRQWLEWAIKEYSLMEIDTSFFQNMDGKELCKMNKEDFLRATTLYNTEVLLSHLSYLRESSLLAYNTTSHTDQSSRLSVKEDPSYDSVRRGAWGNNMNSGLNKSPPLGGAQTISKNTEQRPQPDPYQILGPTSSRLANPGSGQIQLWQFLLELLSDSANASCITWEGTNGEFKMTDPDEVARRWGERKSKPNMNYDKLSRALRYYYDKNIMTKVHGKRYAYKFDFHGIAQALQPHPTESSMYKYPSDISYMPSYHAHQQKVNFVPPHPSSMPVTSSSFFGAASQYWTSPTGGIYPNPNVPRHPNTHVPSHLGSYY
Summary of the method: (§1)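 After expression in yeast as GST fusions, human transcription factors were bound to glutathione beads, DNA-barcoded and mixed with a tag-only sample. The pools were incubated with 200 nmole of a 16-mer random double-stranded DNA library in Tris/NaCl/DTT/glycerol buffer (30 min, room temperature), washed and crosslinked with 0.1% formaldehyde. Proximity ligation with BsaI/T4 ligase ran for 1 h at 37 °C, before PCR amplification and sequencing on an Illumina NextSeq500. Binding signal is a hexamer's read frequency for a factor divided by its frequency for the tag-only sample.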

ELK1 = target: T2, ELK1 (Homo sapiens, UniProt P19419 1-428); conditions: protein: recombinant; tags: N-terminal GST; dsDNA, one strand shown
T2 sequence: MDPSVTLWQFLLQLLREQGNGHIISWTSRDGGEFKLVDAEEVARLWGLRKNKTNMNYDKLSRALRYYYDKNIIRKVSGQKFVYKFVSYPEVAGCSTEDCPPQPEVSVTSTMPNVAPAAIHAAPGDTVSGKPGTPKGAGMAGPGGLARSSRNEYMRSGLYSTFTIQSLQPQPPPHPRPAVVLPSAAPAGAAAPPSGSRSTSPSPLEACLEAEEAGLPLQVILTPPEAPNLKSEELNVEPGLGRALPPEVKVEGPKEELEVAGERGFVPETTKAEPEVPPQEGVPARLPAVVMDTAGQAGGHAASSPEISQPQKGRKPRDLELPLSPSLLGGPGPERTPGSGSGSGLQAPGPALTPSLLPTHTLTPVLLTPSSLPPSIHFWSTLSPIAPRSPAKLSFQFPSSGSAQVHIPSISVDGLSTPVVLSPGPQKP
Summary of the method: as §1

GABPA = target: T3, GABPA (Homo sapiens, UniProt Q06546 1-454); conditions: protein: recombinant; tags: N-terminal GST; dsDNA, one strand shown
T3 sequence: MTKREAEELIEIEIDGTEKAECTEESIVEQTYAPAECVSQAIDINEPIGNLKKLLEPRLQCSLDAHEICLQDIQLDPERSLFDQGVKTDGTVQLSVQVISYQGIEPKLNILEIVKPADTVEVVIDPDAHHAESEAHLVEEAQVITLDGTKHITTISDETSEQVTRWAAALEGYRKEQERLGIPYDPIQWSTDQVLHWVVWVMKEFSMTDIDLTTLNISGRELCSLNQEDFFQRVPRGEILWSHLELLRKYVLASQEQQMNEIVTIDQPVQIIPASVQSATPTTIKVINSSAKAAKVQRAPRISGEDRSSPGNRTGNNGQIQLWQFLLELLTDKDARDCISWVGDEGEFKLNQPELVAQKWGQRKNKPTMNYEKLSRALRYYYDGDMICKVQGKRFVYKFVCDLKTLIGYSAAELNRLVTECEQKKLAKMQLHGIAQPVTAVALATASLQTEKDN
Summary of the method: as §1

ERG = target: T4, ERG (Homo sapiens, UniProt P11308 1-479); conditions: protein: recombinant; tags: N-terminal GST; dsDNA, one strand shown
T4 sequence: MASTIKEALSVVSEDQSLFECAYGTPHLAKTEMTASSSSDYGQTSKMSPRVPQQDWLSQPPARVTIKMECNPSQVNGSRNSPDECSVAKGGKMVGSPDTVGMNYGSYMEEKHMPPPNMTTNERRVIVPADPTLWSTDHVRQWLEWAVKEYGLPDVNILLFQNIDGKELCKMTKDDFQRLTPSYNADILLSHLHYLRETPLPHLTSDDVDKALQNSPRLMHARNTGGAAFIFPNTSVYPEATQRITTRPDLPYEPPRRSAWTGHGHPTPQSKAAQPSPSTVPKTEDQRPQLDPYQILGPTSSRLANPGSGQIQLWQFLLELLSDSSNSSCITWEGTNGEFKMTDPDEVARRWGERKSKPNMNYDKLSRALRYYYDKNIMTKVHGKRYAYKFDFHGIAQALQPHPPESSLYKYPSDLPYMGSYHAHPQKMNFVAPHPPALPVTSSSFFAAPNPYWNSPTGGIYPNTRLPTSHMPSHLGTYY
Summary of the method: as §1

ELF1 = ELF1 (Homo sapiens, UniProt P32519 1-619); conditions: protein: recombinant; tags: N-terminal GST; dsDNA, one strand shown
Summary of the method: as §1

EHF = target: T5, EHF (Homo sapiens, UniProt Q9NZC4 1-300); conditions: protein: recombinant; tags: N-terminal GST; dsDNA, one strand shown
T5 sequence: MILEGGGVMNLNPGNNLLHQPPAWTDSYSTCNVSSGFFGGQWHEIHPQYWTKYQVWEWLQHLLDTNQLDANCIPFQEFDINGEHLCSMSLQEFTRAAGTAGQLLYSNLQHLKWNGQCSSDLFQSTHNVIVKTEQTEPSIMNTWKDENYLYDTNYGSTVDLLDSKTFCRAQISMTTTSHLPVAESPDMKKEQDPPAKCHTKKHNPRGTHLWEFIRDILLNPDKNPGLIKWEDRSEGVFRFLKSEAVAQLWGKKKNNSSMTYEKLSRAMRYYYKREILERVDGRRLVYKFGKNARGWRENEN
Summary of the method: as §1

SPI1 = SPI1 (Homo sapiens, UniProt P17947 1-270); conditions: protein: recombinant; tags: N-terminal GST; dsDNA, one strand shown
Summary of the method: as §1

SPIB = SPIB (Homo sapiens, UniProt Q01892 1-262); conditions: protein: recombinant; tags: N-terminal GST; dsDNA, one strand shown
Summary of the method: as §1

ELK3 = target: T6, ELK3 (Homo sapiens, UniProt P41970 1-407); conditions: protein: recombinant; tags: N-terminal GST; dsDNA, one strand shown
T6 sequence: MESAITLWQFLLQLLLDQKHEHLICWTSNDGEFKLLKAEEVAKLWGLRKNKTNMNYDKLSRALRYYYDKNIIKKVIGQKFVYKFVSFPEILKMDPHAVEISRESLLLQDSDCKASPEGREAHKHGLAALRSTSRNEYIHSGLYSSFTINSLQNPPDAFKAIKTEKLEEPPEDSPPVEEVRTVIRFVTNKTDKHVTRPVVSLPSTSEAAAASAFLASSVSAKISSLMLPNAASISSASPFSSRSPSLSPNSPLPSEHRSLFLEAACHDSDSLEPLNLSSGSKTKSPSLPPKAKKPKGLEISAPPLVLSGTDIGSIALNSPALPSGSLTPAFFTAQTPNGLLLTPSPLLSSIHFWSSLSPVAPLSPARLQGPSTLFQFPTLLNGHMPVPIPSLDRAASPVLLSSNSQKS
Summary of the method: as §1

FEV = target: T7, FEV (Homo sapiens, UniProt Q99581 1-238); conditions: protein: recombinant; tags: N-terminal GST; dsDNA, one strand shown
T7 sequence: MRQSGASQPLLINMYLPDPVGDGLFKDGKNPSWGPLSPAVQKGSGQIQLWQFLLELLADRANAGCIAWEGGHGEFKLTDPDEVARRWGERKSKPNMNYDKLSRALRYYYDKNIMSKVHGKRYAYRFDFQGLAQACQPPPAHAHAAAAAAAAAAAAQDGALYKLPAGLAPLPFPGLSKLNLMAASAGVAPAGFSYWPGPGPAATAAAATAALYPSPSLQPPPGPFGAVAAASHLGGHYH
Summary of the method: as §1

ETV5 = ETV5 (Homo sapiens, UniProt P41161 1-510); conditions: protein: recombinant; tags: N-terminal GST; dsDNA, one strand shown
Summary of the method: as §1

HSF1 = HSF1 (Homo sapiens, UniProt Q00613 1-529); conditions: protein: recombinant; tags: N-terminal GST; chain copies: 3; dsDNA, one strand shown
Summary of the method: as §1

SPIC = target: T8, SPIC (Homo sapiens, UniProt Q8N5J4 1-248); conditions: protein: recombinant; tags: N-terminal GST; dsDNA, one strand shown
T8 sequence: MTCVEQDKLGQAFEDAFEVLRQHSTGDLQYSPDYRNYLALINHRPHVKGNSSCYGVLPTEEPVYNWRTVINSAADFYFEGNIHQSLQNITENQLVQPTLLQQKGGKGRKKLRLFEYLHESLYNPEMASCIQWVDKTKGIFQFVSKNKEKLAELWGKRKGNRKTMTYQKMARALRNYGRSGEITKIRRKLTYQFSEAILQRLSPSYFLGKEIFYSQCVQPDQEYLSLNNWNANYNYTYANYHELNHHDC
Summary of the method: as §1

ELF4 = ELF4 (Homo sapiens, UniProt Q99607 1-663); conditions: protein: recombinant; tags: N-terminal GST; dsDNA, one strand shown
Summary of the method: as §1

ELK4 = target: T9, ELK4 (Homo sapiens, UniProt P28324-2 1-405); conditions: protein: recombinant; tags: N-terminal GST; dsDNA, one strand shown
T9 sequence: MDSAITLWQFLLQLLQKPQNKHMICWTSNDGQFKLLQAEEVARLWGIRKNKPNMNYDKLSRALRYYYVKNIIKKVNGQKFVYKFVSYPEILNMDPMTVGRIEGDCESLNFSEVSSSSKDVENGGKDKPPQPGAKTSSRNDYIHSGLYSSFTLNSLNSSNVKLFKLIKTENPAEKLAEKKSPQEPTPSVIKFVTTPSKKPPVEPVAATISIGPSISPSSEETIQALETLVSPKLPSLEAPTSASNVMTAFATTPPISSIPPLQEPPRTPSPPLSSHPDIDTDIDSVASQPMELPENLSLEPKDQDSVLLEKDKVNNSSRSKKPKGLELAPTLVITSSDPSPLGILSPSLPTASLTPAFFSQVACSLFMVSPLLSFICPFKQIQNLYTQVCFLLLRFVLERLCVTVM
Summary of the method: as §1

ETV2 = target: T10, ETV2 (Homo sapiens, UniProt O00321 1-342); conditions: protein: recombinant; tags: N-terminal GST; dsDNA, one strand shown
T10 sequence: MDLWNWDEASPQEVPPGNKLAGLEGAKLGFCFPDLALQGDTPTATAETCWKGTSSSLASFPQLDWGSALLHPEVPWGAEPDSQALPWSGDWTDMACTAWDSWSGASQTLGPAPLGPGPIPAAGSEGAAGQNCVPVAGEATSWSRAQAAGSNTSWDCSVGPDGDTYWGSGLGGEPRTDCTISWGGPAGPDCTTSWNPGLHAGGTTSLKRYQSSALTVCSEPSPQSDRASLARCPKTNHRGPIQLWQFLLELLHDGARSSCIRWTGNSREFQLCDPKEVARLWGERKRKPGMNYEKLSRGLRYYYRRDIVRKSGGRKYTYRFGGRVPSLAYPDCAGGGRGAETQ
Summary of the method: as §1

ELF3 = target: T11, ELF3 (Homo sapiens, UniProt P78545 1-371); conditions: protein: recombinant; tags: N-terminal GST; dsDNA, one strand shown
T11 sequence: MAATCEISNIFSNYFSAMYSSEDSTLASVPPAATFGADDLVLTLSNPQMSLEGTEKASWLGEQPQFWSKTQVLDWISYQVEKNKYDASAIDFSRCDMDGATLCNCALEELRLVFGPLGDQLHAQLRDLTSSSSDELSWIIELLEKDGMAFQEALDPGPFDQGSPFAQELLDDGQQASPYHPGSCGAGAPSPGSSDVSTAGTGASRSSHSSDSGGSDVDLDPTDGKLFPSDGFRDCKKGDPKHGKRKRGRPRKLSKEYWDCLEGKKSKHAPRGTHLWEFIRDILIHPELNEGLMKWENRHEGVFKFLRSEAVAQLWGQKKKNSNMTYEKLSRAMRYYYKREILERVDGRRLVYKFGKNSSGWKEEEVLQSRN
Summary of the method: as §1

CRX = CRX (Homo sapiens, UniProt O43186 1-299); conditions: protein: recombinant; tags: N-terminal GST; dsDNA, one strand shown
Summary of the method: as §1

ETV1 = ETV1 (Homo sapiens, UniProt P50549 1-477); conditions: protein: recombinant; tags: N-terminal GST; dsDNA, one strand shown
Summary of the method: as §1

Chain of ELF4 (Q99607 whole entry): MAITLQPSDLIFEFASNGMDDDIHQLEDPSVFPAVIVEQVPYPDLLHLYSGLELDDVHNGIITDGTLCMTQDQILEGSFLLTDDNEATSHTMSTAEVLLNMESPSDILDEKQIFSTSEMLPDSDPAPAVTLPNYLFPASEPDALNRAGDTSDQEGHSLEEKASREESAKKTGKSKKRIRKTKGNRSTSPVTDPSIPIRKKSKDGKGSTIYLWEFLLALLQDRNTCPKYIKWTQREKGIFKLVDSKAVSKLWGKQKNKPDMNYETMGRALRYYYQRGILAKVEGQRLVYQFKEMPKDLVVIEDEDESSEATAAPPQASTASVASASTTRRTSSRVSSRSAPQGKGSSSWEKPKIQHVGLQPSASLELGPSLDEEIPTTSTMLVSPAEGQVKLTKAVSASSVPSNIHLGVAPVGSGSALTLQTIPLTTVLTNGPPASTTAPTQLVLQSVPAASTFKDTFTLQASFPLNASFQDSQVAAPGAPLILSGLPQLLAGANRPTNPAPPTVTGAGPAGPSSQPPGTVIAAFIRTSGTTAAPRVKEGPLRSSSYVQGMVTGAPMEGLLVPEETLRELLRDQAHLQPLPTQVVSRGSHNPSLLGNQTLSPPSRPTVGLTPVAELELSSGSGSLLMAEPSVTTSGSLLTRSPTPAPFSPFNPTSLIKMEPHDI
Chain of CRX (O43186 whole entry): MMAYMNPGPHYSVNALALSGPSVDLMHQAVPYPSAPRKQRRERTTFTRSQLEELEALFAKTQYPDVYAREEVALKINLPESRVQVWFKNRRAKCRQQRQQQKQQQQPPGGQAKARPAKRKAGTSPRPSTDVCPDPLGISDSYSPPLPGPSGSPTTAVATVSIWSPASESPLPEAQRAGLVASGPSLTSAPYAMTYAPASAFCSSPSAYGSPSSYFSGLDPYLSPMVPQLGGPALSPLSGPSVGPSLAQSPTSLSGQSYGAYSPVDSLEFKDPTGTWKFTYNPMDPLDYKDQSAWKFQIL
Chain of ETV1 (P50549 whole entry): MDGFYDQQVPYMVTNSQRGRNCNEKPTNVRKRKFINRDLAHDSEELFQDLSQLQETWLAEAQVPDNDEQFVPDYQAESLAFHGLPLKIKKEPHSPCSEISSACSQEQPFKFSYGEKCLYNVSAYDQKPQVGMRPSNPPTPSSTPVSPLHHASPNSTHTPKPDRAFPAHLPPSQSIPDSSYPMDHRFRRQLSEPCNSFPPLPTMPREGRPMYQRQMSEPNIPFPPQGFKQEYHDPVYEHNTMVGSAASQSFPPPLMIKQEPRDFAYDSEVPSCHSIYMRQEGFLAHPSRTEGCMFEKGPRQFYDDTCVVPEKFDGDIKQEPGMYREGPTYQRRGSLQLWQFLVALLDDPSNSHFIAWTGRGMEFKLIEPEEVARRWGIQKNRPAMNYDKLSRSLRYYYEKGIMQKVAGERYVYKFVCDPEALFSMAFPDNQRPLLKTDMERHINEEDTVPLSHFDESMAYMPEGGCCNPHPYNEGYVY
Chain of ETV5 (P41161 whole entry): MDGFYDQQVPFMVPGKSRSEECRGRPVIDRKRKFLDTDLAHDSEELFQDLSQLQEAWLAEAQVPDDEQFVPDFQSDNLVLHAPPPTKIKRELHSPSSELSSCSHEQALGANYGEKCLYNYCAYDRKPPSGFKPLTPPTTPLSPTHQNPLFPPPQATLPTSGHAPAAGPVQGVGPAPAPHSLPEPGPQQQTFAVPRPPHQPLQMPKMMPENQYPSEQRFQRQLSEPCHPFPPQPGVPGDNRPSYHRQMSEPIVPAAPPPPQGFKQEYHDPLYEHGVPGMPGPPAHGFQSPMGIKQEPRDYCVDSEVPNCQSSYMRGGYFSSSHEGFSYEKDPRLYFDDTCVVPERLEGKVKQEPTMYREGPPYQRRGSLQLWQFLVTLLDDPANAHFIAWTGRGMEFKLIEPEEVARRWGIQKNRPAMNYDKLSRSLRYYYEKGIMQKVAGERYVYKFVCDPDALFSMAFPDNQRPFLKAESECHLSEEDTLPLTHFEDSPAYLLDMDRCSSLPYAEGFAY
Chain of ELF1 (P32519 whole entry): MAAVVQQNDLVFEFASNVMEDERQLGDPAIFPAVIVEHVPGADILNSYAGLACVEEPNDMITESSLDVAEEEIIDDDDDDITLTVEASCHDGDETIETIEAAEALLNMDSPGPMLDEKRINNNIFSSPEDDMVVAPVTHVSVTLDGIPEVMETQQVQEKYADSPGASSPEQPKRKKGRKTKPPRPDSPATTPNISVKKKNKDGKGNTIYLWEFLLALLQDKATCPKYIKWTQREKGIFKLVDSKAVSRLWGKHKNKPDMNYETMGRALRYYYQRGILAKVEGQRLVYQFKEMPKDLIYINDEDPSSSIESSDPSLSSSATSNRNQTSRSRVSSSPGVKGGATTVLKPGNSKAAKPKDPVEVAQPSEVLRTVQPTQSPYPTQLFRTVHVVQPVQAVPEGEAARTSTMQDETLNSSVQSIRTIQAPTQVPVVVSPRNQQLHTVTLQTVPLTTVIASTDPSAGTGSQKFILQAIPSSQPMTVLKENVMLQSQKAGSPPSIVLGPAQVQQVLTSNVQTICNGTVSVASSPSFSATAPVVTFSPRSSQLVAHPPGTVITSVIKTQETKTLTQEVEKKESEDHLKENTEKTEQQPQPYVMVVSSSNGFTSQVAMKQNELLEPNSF
Chain of SPIB (Q01892 whole entry): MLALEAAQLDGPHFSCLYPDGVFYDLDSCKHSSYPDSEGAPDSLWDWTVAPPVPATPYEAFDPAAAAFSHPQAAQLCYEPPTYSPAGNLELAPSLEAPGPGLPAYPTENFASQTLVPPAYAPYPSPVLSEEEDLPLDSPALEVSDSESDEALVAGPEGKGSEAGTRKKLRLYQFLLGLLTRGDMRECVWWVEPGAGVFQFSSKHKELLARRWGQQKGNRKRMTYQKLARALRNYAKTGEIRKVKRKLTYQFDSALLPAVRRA
Chain of HSF1 (Q00613 whole entry): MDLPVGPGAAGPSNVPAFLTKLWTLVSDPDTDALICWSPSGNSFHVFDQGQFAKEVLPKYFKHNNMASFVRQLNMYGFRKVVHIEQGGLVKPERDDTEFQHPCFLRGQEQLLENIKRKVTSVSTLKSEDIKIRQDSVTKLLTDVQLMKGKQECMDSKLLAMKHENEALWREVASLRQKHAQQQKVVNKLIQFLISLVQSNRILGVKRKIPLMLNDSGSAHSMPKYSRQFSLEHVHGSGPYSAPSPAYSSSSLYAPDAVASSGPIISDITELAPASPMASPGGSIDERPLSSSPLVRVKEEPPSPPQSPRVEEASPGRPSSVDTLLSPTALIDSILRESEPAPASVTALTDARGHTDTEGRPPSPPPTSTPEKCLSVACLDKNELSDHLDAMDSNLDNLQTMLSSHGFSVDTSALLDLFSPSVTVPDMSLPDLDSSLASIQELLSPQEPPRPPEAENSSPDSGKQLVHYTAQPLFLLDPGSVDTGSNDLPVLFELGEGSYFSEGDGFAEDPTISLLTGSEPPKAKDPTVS

In the case of AATGTC, the binding signal (FLI1) is reported as 1.16 fold enrichment (6-mer frequency, TF over GST control), the binding signal (ELK1) is reported as 1.21 fold enrichment (6-mer frequency, TF over GST control) and the binding signal (GABPA) is reported as 1.23 fold enrichment (6-mer frequency, TF over GST control). For the same sequence, the binding signal (ERG) was 1.27 fold enrichment (6-mer frequency, TF over GST control), the binding signal (ELF1) was 1.22 fold enrichment (6-mer frequency, TF over GST control) and the binding signal (EHF) was 1.29 fold enrichment (6-mer frequency, TF over GST control). For the same sequence, the binding signal (SPI1) was 1.23 fold enrichment (6-mer frequency, TF over GST control), the binding signal (SPIB) was 1.25 fold enrichment (6-mer frequency, TF over GST control) and the binding signal (ELK3) was 1.23 fold enrichment (6-mer frequency, TF over GST control). The binding signal (FEV) was 1.19 fold enrichment (6-mer frequency, TF over GST control), the binding signal (ETV5) was 1.23 fold enrichment (6-mer frequency, TF over GST control) and the binding signal (HSF1) was 1.14 fold enrichment (6-mer frequency, TF over GST control). For the same sequence, the binding signal (SPIC) was 1.41 fold enrichment (6-mer frequency, TF over GST control), the binding signal (ELF4) was 1.21 fold enrichment (6-mer frequency, TF over GST control) and the binding signal (ELK4) was 1.32 fold enrichment (6-mer frequency, TF over GST control). The binding signal (ETV2) was 1.15 fold enrichment (6-mer frequency, TF over GST control), the binding signal (ELF3) was 1.36 fold enrichment (6-mer frequency, TF over GST control) and the binding signal (CRX) was 1.04 fold enrichment (6-mer frequency, TF over GST control). For the same sequence, the binding signal (ETV1) was 1.14 fold enrichment (6-mer frequency, TF over GST control).

— paper PMC7862700, “An all-to-all approach to the identification of sequence-specific readers for epigenetic DNA modifications on cytosine”
